Measurements as given in PubChem BioAssay (NCATS).
Results filed as inconclusive are left out. Entries that show only a call come without a potency. Active and inactive are the calls of the source. Calls come from the whole dose curve; as a rule, active = well fitted inhibition curve with a large enough effect; inconclusive = small, poorly fitted or top-dose-only effect; inactive = flat fitted curve, though single readings scatter.

Key:
Assay in all cases: qHTS profiling for inhibitors of Plasmodium falciparum proliferation (AID 504749); note: nearly all actives have a fitted effect of over 60% in size
Settings in all cases: P. falciparum in erythrocytes, SYBR Green DNA, 72 h; series mostly up to 28.7 µM
CP269 = test system: CP269
How it was run: (§1)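 Three-day growth assay of blood-stage parasites in erythrocytes (0.3% parasitemia, 2.5% hematocrit) at 37 C, 5% CO2, quantified by SYBR Green DNA staining after overnight detergent lysis.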

CP286 = test system: CP286
How it was run: as §1

CP291 = test system: CP291
How it was run: as §1

CP297 = test system: CP297
How it was run: as §1

CP305 = test system: CP305
How it was run: as §1

CP315 = test system: CP315
How it was run: as §1

CP325 = test system: CP325
How it was run: as §1

CP329 = test system: CP329
How it was run: as §1

CP335 = test system: CP335
How it was run: as §1

DFO2036 = test system: DFO2036
How it was run: as §1

DIV14 = test system: DIV14
How it was run: as §1

DIV17 = test system: DIV17
How it was run: as §1

DIV30 = test system: DIV30
How it was run: as §1

Dd2 = test system: Dd2
How it was run: as §1

ECU = test system: ECU
How it was run: as §1

FAB9 = test system: FAB9
How it was run: as §1

GB4 = test system: GB4
How it was run: as §1

HB3 = test system: HB3
How it was run: as §1

ICS = test system: ICS
How it was run: as §1

JCK = test system: JCK
How it was run: as §1
Potency is the fitted concentration of half-maximal effect.

Structure (SMILES)	Potency (CP269)	Potency (CP286)	Potency (CP291)	Potency (CP297)	Potency (CP305)	Potency (CP315)	Potency (CP325)	Potency (CP329)	Potency (CP335)	Potency (DFO2036)	Potency (DIV14)	Potency (DIV17)	Potency (DIV30)	Potency (Dd2)	Potency (ECU)	Potency (FAB9)	Potency (GB4)	Potency (HB3)	Potency (ICS)	Potency (JCK)
CCC(C(N)=O)N1CCCC1=O (stereo unspecified)	inactive	inactive	inactive	inactive	inactive	inactive	inactive	inactive	inactive	inactive	inactive	inactive	inactive	inactive	inactive	inactive	inactive	inactive	inactive	inactive
Clc1ccc(COC(Cn2ccnc2)c2ccc(Cl)cc2Cl)cc1 (stereo unspecified)	4.78 µM (active)	3.98 µM (active)	7.57 µM (active)	3.79 µM (active)	13.5 µM (active)	15.1 µM (active)	9.53 µM (active)	10.7 µM (active)	4.26 µM (active)	2.51 µM (active)	1.9 µM (active)	1.51 µM (active)	1.69 µM (active)	2.82 µM (active)	0.794 µM (active)	11.2 µM (active)	1.69 µM (active)	3.98 µM (active)	0.631 µM (active)	8.91 µM (active)
CCCC(C)(COC(N)=O)COC(=O)NC(C)C (stereo unspecified)	inactive	inactive	inactive	inactive	inactive	inactive	inactive	inactive	inactive	inactive	inactive	inactive	inactive	inactive	inactive	inactive	inactive	inactive	inactive	inactive
CC1OC(C)OC(C)O1 (stereo unspecified)	inactive	inactive	inactive	inactive	inactive	inactive	inactive	inactive	inactive	inactive	inactive	inactive	inactive	inactive	inactive	inactive	inactive	inactive	inactive	inactive
Cn1c(CCCC(=O)O)nc2cc(N(CCCl)CCCl)ccc21	inactive	inactive	inactive	inactive	inactive	inactive	inactive	inactive	inactive	inactive	inactive	inactive	inactive	inactive	inactive	inactive	inactive	inactive		inactive
CCOP(=S)(OCC)Oc1cc(C)nc(C(C)C)n1	inactive	inactive	inactive	inactive	inactive	inactive	inactive	inactive	inactive	inactive	inactive	inactive	inactive	inactive	inactive	inactive	inactive	inactive	inactive	inactive
CC[N+]1(C)CCCC(OC(=O)C(O)(c2ccccc2)c2ccccc2)C1 (stereo unspecified)	inactive	inactive	inactive	inactive	inactive	inactive	inactive	inactive	inactive	inactive	inactive	inactive	inactive	inactive	inactive	inactive	inactive	inactive	inactive	inactive
NN=C(N)N	inactive	inactive	inactive	inactive	inactive	inactive	inactive	inactive	inactive	inactive	inactive	inactive	inactive	inactive	inactive	inactive	inactive	inactive	inactive	inactive
OCCOc1ccccc1	inactive	inactive	inactive	inactive	inactive	inactive	inactive	inactive	inactive	inactive	inactive	inactive	inactive	inactive	inactive	inactive	inactive	inactive	inactive	inactive
C=C(C)[C@H]1Cc2c(ccc3c2O[C@@H]2COc4cc(OC)c(OC)cc4[C@@H]2C3=O)O1		inactive		inactive	inactive	inactive	inactive	inactive		inactive				inactive	inactive	inactive		inactive	11.2 µM (active)	inactive
COc1ccc(C(CN(C)C)C2(O)CCCCC2)cc1 (stereo unspecified)	inactive	inactive	inactive		inactive	inactive		inactive		inactive	inactive		inactive		inactive	inactive		inactive	inactive	inactive
C#CCOC(C(=O)OCCN(C)C)(c1ccccc1)c1ccccc1	inactive	inactive	inactive	inactive	inactive	inactive	inactive	inactive		inactive	inactive		inactive			inactive	inactive	inactive		inactive
Oc1cc(Cl)ccc1Oc1ccc(Cl)cc1Cl	12 µM (active)	12.6 µM (active)		15.1 µM (active)	inactive					10 µM (active)	3.01 µM (active)	6.01 µM (active)	6.75 µM (active)	11.2 µM (active)	6.31 µM (active)	11.2 µM (active)	4.78 µM (active)	8.91 µM (active)	1.58 µM (active)	11.2 µM (active)
c1ccc2c(c1)OCC(C1=NCCN1)O2 (stereo unspecified)	inactive	inactive	inactive	inactive	inactive	inactive	inactive	inactive		inactive			inactive	inactive	inactive	inactive		inactive		inactive
CC(C)(N)Cc1ccc(Cl)cc1	inactive	inactive	inactive			inactive	inactive			inactive		inactive	inactive		inactive	inactive	8.49 µM (active)	inactive	inactive	
C[C@]12C/C(=C/O)C(=O)C[C@@H]1CC[C@@H]1[C@@H]2CC[C@@]2(C)[C@H]1CC[C@]2(C)O	inactive	inactive		inactive	inactive	inactive	inactive	inactive	inactive	inactive			inactive	inactive	inactive	inactive	inactive	inactive		inactive
CCC1(C2=NCCN2)Cc2ccccc2O1 (stereo unspecified)				9.53 µM (active)					8.49 µM (active)					10 µM (active)	inactive	inactive	8.49 µM (active)	inactive	inactive	inactive

Structure (SMILES)	Potency (CP269)	Potency (CP286)	Potency (CP291)	Potency (CP297)	Potency (CP305)	Potency (CP315)	Potency (CP325)	Potency (CP329)	Potency (CP335)	Potency (DFO2036)	Potency (DIV14)	Potency (DIV17)	Potency (DIV30)	Potency (Dd2)	Potency (ECU)	Potency (FAB9)	Potency (GB4)	Potency (HB3)	Potency (ICS)	Potency (JCK)
N[C@@H](Cc1ccc(N(CCCl)CCCl)cc1)C(=O)O			inactive	inactive	inactive	inactive	inactive	inactive			10.7 µM (active)	15.1 µM (active)	inactive	12.6 µM (active)		inactive	15.1 µM (active)			inactive
CCN(C(C)=O)c1cccc(-c2ccnc3c(C#N)cnn23)c1	inactive	inactive	inactive		inactive	inactive	inactive	inactive	inactive	inactive		inactive	inactive	inactive	inactive	inactive	inactive	inactive	inactive	inactive
CC(C)NCC(O)c1ccccc1Cl (stereo unspecified)		10 µM (active)		15.1 µM (active)		inactive		inactive			6.75 µM (active)	6.75 µM (active)		11.2 µM (active)	7.94 µM (active)	inactive	8.49 µM (active)		4.47 µM (active)	
CN1C[C@H](CNC(=O)OCc2ccccc2)C[C@@H]2c3cccc4c3c(cn4C)C[C@H]21		8.91 µM (active)							6.75 µM (active)	8.91 µM (active)	8.49 µM (active)	15.1 µM (active)	15.1 µM (active)	7.94 µM (active)	11.2 µM (active)	inactive	8.49 µM (active)		7.08 µM (active)	inactive
Cc1cccc(C)c1NC1=NCCCS1						inactive								12.6 µM (active)	inactive	inactive	8.49 µM (active)	inactive	12.6 µM (active)	inactive
Clc1cccc(N2CCNCC2)c1	inactive	inactive	inactive		inactive	inactive	inactive	inactive		inactive			inactive		inactive	inactive		inactive	inactive	inactive
CCN(CC)CCOC(=O)C(O)(c1ccccc1)c1ccccc1	inactive	inactive	inactive		inactive	inactive	inactive	inactive		inactive		inactive	inactive	inactive	inactive	inactive	inactive	inactive	inactive	inactive
N#CC(C#N)=Cc1ccc(O)c(O)c1	inactive	inactive	inactive		inactive	inactive	inactive	inactive		inactive	inactive		inactive	inactive	inactive	inactive		inactive	inactive	inactive
O=c1[nH]c2ccccc2n1C1CCN(CCCC(c2ccc(F)cc2)c2ccc(F)cc2)CC1		11.2 µM (active)	inactive		inactive			inactive	13.5 µM (active)	inactive	inactive	inactive	inactive	7.94 µM (active)	inactive	inactive	inactive	10 µM (active)	14.1 µM (active)	inactive
CCN(CC)CCN1C(=O)CN=C(c2ccccc2F)c2cc(Cl)ccc21	inactive	inactive		inactive	inactive	inactive	inactive			inactive		inactive	inactive		inactive	inactive		inactive		inactive
CCCN1CCC[C@@H]2Cc3[nH]ncc3C[C@H]21	inactive		inactive	inactive	inactive	inactive	inactive	inactive	inactive		inactive	inactive	inactive				inactive			
Oc1ccc(Cl)cc1Cc1ccccc1		inactive				inactive	inactive	inactive			7.57 µM (active)	7.57 µM (active)	10.7 µM (active)	10 µM (active)	11.2 µM (active)	inactive	8.49 µM (active)	12.6 µM (active)	2 µM (active)	
CC(C)=CC1C(C(=O)OCc2cccc(Oc3ccccc3)c2)C1(C)C (stereo unspecified)	inactive		inactive	inactive	inactive	inactive	inactive	inactive	inactive	inactive	inactive	inactive			inactive	inactive	inactive	inactive		inactive
COc1ccc(C(=O)c2c(C)n(CCN3CCOCC3)c3ccccc23)cc1	inactive	inactive	inactive	inactive	inactive	inactive	inactive	inactive	inactive	inactive			inactive	inactive	inactive	inactive		inactive		inactive
Fc1ccc(C(OCCN2CCN(CCCc3ccccc3)CC2)c2ccc(F)cc2)cc1	15.1 µM (active)	11.2 µM (active)	10.7 µM (active)		10.7 µM (active)		15.1 µM (active)		9.53 µM (active)	11.2 µM (active)	10.7 µM (active)	10.7 µM (active)			10 µM (active)		15.1 µM (active)	8.91 µM (active)	3.55 µM (active)	11.2 µM (active)
O=C(O)c1ccc2[nH]cc(CCCCN3CC=C(c4ccccc4)CC3)c2c1	inactive	inactive	inactive		inactive	inactive	inactive	inactive	inactive	inactive		inactive	inactive	inactive	inactive	inactive	inactive	inactive	inactive	inactive
